# Source: PubChem
# This is a sample that favours compounds with a hit; in the whole collection about 3.9% have one here.
# HSF-1 act: increases HSF-1 driven luciferase reporter signal. NIH3T3-HGL HSF-1 luciferase reporter, MG132, 8 h; 100% = twice DMSO control signal. activation, % at 9 µM. actives 1.7% (n = 300,000). AID 504408;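 active means mean replicate activation of at least 50% with a set share of replicates each reaching 50%; inconclusive means only one of those two conditions met; inactive means mean below 50% and too few replicates reaching it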;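 further: 0% = median of the neutral control wells and 100% = twice that signal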
# Wnt act: activates Wnt/beta-catenin signaling in a reporter cell assay. activation, % at 9.35 µM. activator, plate reader. actives 1.2% (n = 300,000); in the data active means activation above about 30%, passing the limit was not always enough; inconclusive means no clear call, values can overlap the other calls;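 further: 0% = neutral control wells and 100% = positive control wells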
# HSF1 inh: HSF1 inhibition; actives 0.77% (n = 300,000); activity change, negative = inhibition, % at 7.5 µM (by protocol); NIH3T3-HGL HSE-luciferase, MG132-induced, luminescence 8 h; active compounds read low;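 active means more than half of replicate wells show activity change below -50%, luminescence cut by over half; inconclusive means some wells, but at most half, below -50%; inactive means no replicate well below -50%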;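 further: luciferase reports HSF-1 transcriptional activity via heat shock element; 0% = median of DMSO wells and -100% = zero luminescence signal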
# esBAF inh: SWI/SNF esBAF complex inhibition. mouse ES cells, Bmi1-luciferase knock-in reporter, 24 h; 100% = twice the neutral-well signal. reporter increase, % at 12.5 µM. actives 2% (n = 350,000); in the data active means activation above about 40%; inconclusive means no clear call, values can overlap the other calls;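 further: 0% = median of the plate's neutral control wells and 100% = double that signal; a rise in the Bmi1 reporter signal indicates esBAF inhibition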
# MITF act: activators of MITF-driven TRPM1 promoter activity in SK-MEL-5 cells. activation, % at 12.5 µM. AID 588334. actives 0.75% (n = 300,000). SK-MEL-5 TRPM1-promoter luciferase, 24 h; % of positive control, neutral wells = 0;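 active means mean activation of at least 80% with every replicate also reaching 80%; inconclusive means mean reaches 80% but some replicate falls short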;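 further: 0% = neutral control wells and 100% = parthenolide positive control wells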
# * hit, by the source's call; u = inconclusive; x = no result shown.
SMILES,HSF-1 act,Wnt act,HSF1 inh,esBAF inh,MITF act
Nc1nc(CSC(=S)N2CCOCC2)nc(Nc2ccc(F)cc2)n1,35,7,16,66*,28
C[C@H](CO)N1C[C@H](C)[C@H](CN(C)C(=O)Nc2ccc(F)cc2)Oc2ccc(NC(=O)C3CC3)cc2C1=O,x,x,x,5,x
NC(=O)N/N=C/c1cn(-c2ccccc2)nc1-c1cccs1,40,4,11,x,34
O=C(Nc1ccccn1)C(=O)Nc1ccccn1,32,39*,10,x,70
CN(C(=O)c1ccc(OC2CCN(Cc3ccccn3)CC2)cc1)C1CCCCC1,-64,-2,-52*,0,5
CCC1(c2ccc(F)cc2)NC(=O)N(CC(=O)NC2CC2)C1=O (configuration not stated),-4,31*,-4,x,0
CCc1c(O)nc(SCC(=O)Nc2ccccc2)n(-c2ccccc2)c1=O,7,0,3,1,2
COc1ccc(-c2ccc(C(=O)C3CC3)cc2)cc1,39,27,15,37,107*
NC(=O)c1ccc(NCCc2cccs2)cc1,x,3,x,21,x
Nc1c(-c2ccccc2)c(CSc2nc3ccccc3[nH]2)nn1-c1ccc(Cl)cc1,4,-1,12,x,1
CCNC(=O)NC(=O)COc1ccccc1C#N,44,x,15,91*,93*
C[C@@H]1CN([C@H](C)CO)C(=O)c2cc(NC(=O)CCC(F)(F)F)ccc2O[C@H]1CN(C)Cc1ccc2c(c1)OCO2,x,x,x,-3,x
C[C@H]1CN([C@@H](C)CO)C(=O)c2cc(Br)cnc2O[C@@H]1CN(C)Cc1ccccc1,x,x,x,2,x
CCCCNC(=O)CSc1nc(Cc2ccccc2)nc2ccccc12,52*,-2,36,-3,x
COC(=O)Cc1[nH]n(-c2nc3ccccc3s2)c(=O)c1C(C)=Nc1ccc(Cl)cc1,-71,19,-68*,x,-79
Cc1ccc(C)c(NC(=O)c2nnn(Cc3ccccc3)c2N)c1,5,0,-3,2,x
O=C1c2ccncc2C(=O)N1CNc1ccc(Cl)cc1,3,60*,17,x,0
O=C(/C=C\c1ccccc1OC(=O)c1ccccc1F)c1cc2ccccc2o1,166*,-1,124,49*,23
Brc1ccc(-c2cn3nc4c(nc3n2)CCCC4)cc1,17,x,14,x,-37
C[C@@H]1CCCCO[C@H](CN(C)C(=O)c2ccccc2)[C@H](C)CN([C@@H](C)CO)C(=O)c2cc(NC(=O)c3ccncc3)ccc2O1,x,x,x,5,x
CO[C@@H]1CN(C)C(=O)c2ccc(NS(=O)(=O)c3ccc(Cl)cc3)cc2OC[C@@H](C)N(C(=O)Cc2cccnc2)C[C@H]1C,x,x,x,-13,x
O=C(NCCc1ccccn1)c1ccc(OC2CCN(CCc3ccccc3)CC2)cc1,-7,u,0,8,80*
CN(Cc1nnc(-c2ccc(F)cc2)o1)c1ccccc1,60*,-2,13,36,9
CC(=O)c1cccc(NC(=O)c2cc(-c3ccco3)on2)c1,5,1,21,23,30
COc1ccccc1C(=O)Nn1cnc2ccccc2c1=O,13,16,-2,68*,37
SMILES,HSF-1 act,Wnt act,HSF1 inh,esBAF inh,MITF act
Cc1cccc2cc(/C=C3\N=C(c4ccccc4)OC3=O)c(N3CCOCC3)nc12,-1,x,-3,-9,-8
CNC[C@@H]1Oc2c(NS(=O)(=O)c3cn(C)cn3)cccc2C(=O)N([C@H](C)CO)C[C@@H]1C,x,x,x,-3,x
Cc1ccc(-c2nc(NC(=O)c3nn(C)cc3[N+](=O)[O-])sc2C)cc1C,-84,-14,-84*,-75,-79
C/C=C/c1ccc2c(c1)O[C@@H](CNC)[C@H](C)CN([C@@H](C)CO)S2(=O)=O,x,x,x,-7,x
Cc1cc(C(=O)CN2C(=O)NC3(CCCC3)C2=O)c(C)n1-c1ccc2c(c1)OCO2,12,7,-10,x,10
O=C(CC1Nc2ccccc2NC1=O)Nc1ccc2c(c1)OCO2 (configuration not stated),-22,1,-3,47*,2
O=[N+]([O-])c1c(Nc2cccc(O)c2)cc(Cl)c2nonc12,164*,-18,163,-36,x
CC(OC(=O)/C=C/c1ccc2ccccc2n1)C(=O)NCc1ccccc1 (configuration not stated),122*,15,80,31,15
CCCC(=O)Nc1ccc2c(c1)OC[C@@H](C)N(CCc1ccccc1)C[C@@H](C)[C@@H](OC)CN(C)C2=O,x,x,x,-4,x
O=C(C[C@H]1C[C@H]2c3cc(NC(=O)c4ccc5c(c4)OCO5)ccc3O[C@H]2[C@H](CO)O1)NC1CCCCC1,x,x,x,-3,x
COc1cccc(-c2noc(CCC(=O)Nc3cccnc3)n2)c1,3,x,1,52*,34
CCn1c(CNc2ccc(Cl)cc2)nnc1SCC(=O)OC1CCCCC1,60*,x,19,x,-14
COc1cccc(N2CCN(C(=S)Nc3cc(C)cc(C)c3)CC2)c1,-64,0,-52*,x,-7
Cc1nc2sc3c(NCc4ccco4)ncnc3c2c2c1COC(C)(C)C2,-92,x,-89*,-12,13
N#CC1=C(N)C(C#N)(C#N)C(c2cccnc2)C2CC(c3ccccc3)CC=C12 (configuration not stated),-66,x,-55*,x,-14
CO[C@@H]1CN(C)C(=O)c2ccc(NC(=O)C3CCC3)cc2OC[C@@H](C)N(Cc2cccnc2)C[C@H]1C,x,x,x,-3,x
C/C=C/c1cnc2c(c1)C(=O)N([C@H](C)CO)C[C@H](C)[C@H](CN(C)S(=O)(=O)c1cn(C)cn1)O2,x,x,x,-4,x
Cc1cccc(NC(=O)CSc2nccn2Cc2ccco2)c1,39,20,36,44*,66
CC(C)NC(=O)N(C)C[C@H]1Oc2cc(Br)ccc2S(=O)(=O)N([C@@H](C)CO)C[C@H]1C,x,x,x,-5,x
O=C(NCC[C@H]1CC[C@H](NC(=O)Nc2cc(F)ccc2F)[C@@H](CO)O1)Nc1ccc(F)cc1,x,x,x,3,x
Cc1noc(C)c1NC(=O)N(C)C[C@@H]1OCCCC[C@@H](C)Oc2ccc(NS(=O)(=O)c3ccccc3)cc2C(=O)N([C@@H](C)CO)C[C@H]1C,x,x,x,2,x
COC(=O)c1ccc(C)c(NC(=O)c2ccc(Cn3cc([N+](=O)[O-])cn3)o2)c1,60*,-1,25,x,-4
O=C(C[C@@H]1CC[C@@H](NC(=O)c2cccc(F)c2)[C@@H](CO)O1)Nc1nccs1,x,x,x,0,x
COC(=O)c1ccc2nc(-c3ccc(Cl)cc3)c(Cc3ccc(OC)cc3C)n2c1,x,-3,x,x,x
Cc1ccc(-c2nc(-c3nccc4ccccc34)oc2-c2ccccc2)cc1,54*,20,28,x,45
CC(=O)N1[C@H](CN(CC2CCC2)C(=O)CC2CC2)[C@@H](c2ccccc2)[C@@H]1CO,x,x,x,-4,x
N=C1C(c2nc3ccccc3[nH]2)=C(O)CN1c1ccccc1,13,6,17,63*,45
